From PubChem
AmpC no deterg: blocks E. coli AmpC beta-lactamase in detergent-free assay; 330,000 tested, 0.52% active; P00811; Potency, µM (titrated, usually from 57.1 µM), for the others: at the highest dose activity change, negative = inhibition, hits mostly inhibitors; AmpC nitrocefin hydrolysis, absorbance 480 nm, 0.0001% Triton;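 note: plate controls were no compound for no effect and no enzyme for full effect; nearly all actives have a fitted effect of over 20% in size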
Target sequence (P00811 whole entry, looked up): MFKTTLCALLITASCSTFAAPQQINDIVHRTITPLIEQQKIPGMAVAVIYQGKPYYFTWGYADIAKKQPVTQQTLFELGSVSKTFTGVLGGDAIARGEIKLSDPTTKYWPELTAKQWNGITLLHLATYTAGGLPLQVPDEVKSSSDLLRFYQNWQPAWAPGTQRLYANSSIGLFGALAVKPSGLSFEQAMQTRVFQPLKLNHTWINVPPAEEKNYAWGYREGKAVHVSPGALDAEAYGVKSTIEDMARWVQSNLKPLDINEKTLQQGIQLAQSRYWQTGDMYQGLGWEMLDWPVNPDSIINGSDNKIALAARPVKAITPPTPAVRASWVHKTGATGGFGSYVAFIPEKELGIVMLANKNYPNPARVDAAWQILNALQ
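20 mM phosphate pH 7.0 + 0.01% (detergent screen) or 0.0001% Triton X-100; 5.3 nM AmpC reagent; cpd preinc 15 min RT; nitrocefin (800 uM stock) to start; A480 q20 s × 4 min; Activity was normalised to no-enzyme and no-compound control wells.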
Sm TGR block: inhibitors of Schistosoma mansoni thioredoxin glutathione reductase; Q962Y6; purified TGR, DTNB reduction, TNB absorbance 405 nm; Potency, µM (doses to about 114 µM), for the others: at the top dose activity change, negative = inhibition, most hits filed as inhibitors; 360,000 tested, 3% active; AID 485364; note: nearly all actives have a fitted effect of over 60% in size
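Kinetic colorimetric format: TGR-catalysed, NADPH-driven DTNB reduction monitored via TNB absorbance. Enzyme dispensed at 20 nM; compound exposure 15 min at room temperature before reaction start.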
AmpC detergent: inhibitors of E. coli AmpC beta-lactamase with detergent | AmpC hydrolysis of nitrocefin, absorbance 480 nm, 0.01% Triton | Potency, µM (titrated, usually from 114 µM), without a hit: at the top dose activity change, negative = inhibition, usual class: inhibitors | 370,000 tested, 0.041% active | AID 485294;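 note: 0% = no-compound wells and -100% = no-enzyme wells; nearly all actives have a fitted effect of over 25% in size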
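AmpC (5.3 nM in the dispensed reagent) in 20 mM phosphate pH 7.0 with 0.01% (detergent screen) or 0.0001% Triton X-100 was preincubated with compounds for 15 min at room temperature. Nitrocefin was then added from an 800 uM solution, and hydrolysis was followed at 480 nm.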
* = called active by the depositor; ? = inconclusive; / = no result shown. This is a sample that favours compounds with a hit; in the whole collection about 3.3% have one here. Calls come from the whole dose curve; as a rule, active = well fitted curve in the direction sought with a large enough effect; inconclusive = small, poorly fitted or top-dose-only effect, or another doubt; inactive = no such curve, though single readings can be large; an effect the other way counts as inactive or inconclusive. Unless noted, % is set by controls: 0 for no effect and ±100 for the full control effect; potency is the fitted concentration of half-maximal effect.

SMILES | AmpC no deterg | Sm TGR block | AmpC detergent
CCCSC1=C(C#N)C(c2ccc(OC)cc2)C2=C(CC(C)(C)CC2=O)N1 (configuration not stated) | -35.0% | -34.2% | -10.4%
O=C(CSc1nc2c([nH]c3ccccc32)c(=O)n1-c1ccccc1)N1CCc2ccccc21 | / | -0.3% | -7.3%
O=C(CSc1nc2ccccc2[nH]1)NCc1ccco1 | -6.3% | 0.0% | ?
Cc1sc2ccccc2[n+]1CCC(C)S(=O)(=O)[O-] (configuration not stated) | 2.0% | 2µM* | ?
N#Cc1c(-c2ccccc2)cc(-c2ccc3c(c2)OCO3)[nH]c1=O | -6.0% | -0.5% | ?
Cc1cc(C)cc(NS(=O)(=O)c2ccc(-c3cc(C)no3)cc2)c1 | / | 4.8% | 11.6%
CCOC(=O)C(N)CSC1CC(=O)N(CCc2ccccc2)C1=O (configuration not stated) | 3.1% | 8.91µM* | -7.1%
Cc1ccc(C(=O)NCc2ccc3c(c2)OCO3)o1 | -13.9% | 8.2% | ?
Clc1ccc(/C=C/c2ncc[nH]2)c(Cl)c1 | -24.8% | 1.2% | 1.5%
O=C(NC(=S)Nc1ccc(N2CCOCC2)cc1)c1ccccc1 | 24.0% | 15.8µM* | -12.6%
CN(C)c1ccc(/C=C/C=C2/C(=O)NC(=O)N(c3ccccc3)C2=O)cc1 | -6.6% | ? | 1.0%
COc1ccc2c(c1)CCc1c(C(=O)Nc3c(C)nn(Cc4ccc(C)cc4)c3C)noc1-2 | / | 1.2% | -0.7%
Cc1cc(C)c(Cn2c(=O)n(CCCCCC(=O)NCc3ccc4c(c3)OCO4)c(=O)c3sccc32)c(C)c1 | / | 21.7% | 17.2%
Cc1[nH]c2c(C)cccc2c1CC(=O)O | 13.4% | -32.9% | -2.2%
COc1cc(C2NC(=O)NC(O)(C(F)(F)F)C2C(=O)c2ccc(Cl)cc2)ccc1O (configuration not stated) | 0.7% | ? | -0.9%
COc1ccccc1CNc1nc2c(S(=O)(=O)c3ccccc3)nnn2c2ccc(Cl)cc12 | / | -2.5% | 3.2%
N#Cc1c(N2CCN(C(=O)c3ccccc3Cl)CC2)nc(-c2ccccc2)c2c1CCCC2 | 3.8% | 10.6% | 2.1%
Cc1ccc(C(=O)N/C(=C/c2ccco2)C(=O)N2CCC(C)CC2)cc1 | -25.6% | 50.1µM* | -3.5%
Cn1ccnc1SCC(=O)Nc1cc(Cl)ccc1Cl | / | 3.3% | -0.5%
Cc1ccc(S(=O)(=O)ON=C2CCN(S(=O)(=O)c3ccccc3)CC2)cc1 | -10.6% | 1.6% | 8.9%
O=[N+]([O-])c1ccc(/C=N/N=C/c2ccc([N+](=O)[O-])o2)o1 | -23.3% | 10µM* | 4.2%
Cc1ccc(/C=C2\C(=O)NC(=S)N(c3cccc(F)c3)C2=O)o1 | -43.9% | 0.708µM* | -10.4%
Cc1ccc(SCC(=O)n2nc(C)cc2C)cc1 | -13.7% | 2.0% | 5.2%
Cc1nnc(SCC(=O)Nc2ccc(N(C)C)cc2)[nH]c1=O | / | -2.7% | -4.9%
CCOC(=O)COc1ccc(Br)cc1/C=C1\SC(N)=NC1=O | -26.1% | -17.0% | -8.8%
SMILES | AmpC no deterg | Sm TGR block | AmpC detergent
C=CCn1c(=NC(=O)C2CC2)sc2cc(NC(C)=O)ccc21 | 5.1% | 0.0% | -5.3%
COc1cccc(CNS(=O)(=O)c2cc3[nH]c(=O)c(=O)[nH]c3cc2C)c1 | / | -5.1% | 13.4%
Cc1ccc(C)c(-c2nnc(NC(=O)c3ccc4c(c3)OCCO4)o2)c1 | / | 3.5% | 16.9%
COc1ccc(C(=O)/C(=C\c2ccco2)N2C=CC=CC2=C(C#N)C#N)cc1 | -36.7% | ? | -0.5%
Cc1ccc(/C=C/C(=O)NCc2ccco2)o1 | -30.4% | 12.6µM* | -8.5%
CC(=O)Nc1ccc(S(=O)(=O)N2CCN(C(=O)C3COc4ccccc4O3)CC2)cc1 (configuration not stated) | 5.5% | 1.5% | 2.0%
CCOc1ccc(N(CC)S(=O)(=O)N2CCCC(C(=O)NCCc3ccccc3OC)C2)cc1 (configuration not stated) | / | 2.3% | -7.3%
COc1ccccc1/C=C/CN1CCN(Cc2ccc(F)cc2)C(CCO)C1 (configuration not stated) | 78.2% | -16.1% | -14.5%
COc1cc(SC)ccc1C(=O)N1CCN(S(=O)(=O)/C=C/c2ccccc2)CC1 | 47.2% | 39.8µM* | -20.5%
Cc1ccc(-c2nc3ccccc3o2)cc1NC(=O)c1cccc2c(Cl)cccc12 | / | -4.6% | -0.9%
COc1ccc(-c2noc(N3CCC(C(=O)N(C)c4cc(Cl)ccc4OC)CC3)n2)cc1 | / | -4.3% | 1.5%
COc1ccc(CCNC(=O)Cn2cc(S(=O)(=O)Cc3ccccc3Cl)c3ccccc32)cc1OC | / | 3.7% | 12.9%
Cn1c(=O)c2c(-c3ccccc3)n(Cc3ccccn3)cc2n(C)c1=O | -10.1% | 28.2µM* | ?
Cc1cccc(S(=O)(=O)c2c(N)n(Cc3ccco3)c3nc4ccccc4nc23)c1 | -47.9% | 17.8µM* | -14.7%
CCOC(=O)c1c(NC(=O)CSc2nnc(-c3c[nH]c4ccccc34)n2C)sc2c1CCCC2 | 3.55µM* | -14.4% | -4.4%
CC(=O)Oc1cccc(N2C(=O)C3C4C=CC(C4)C3C2=O)c1 (configuration not stated) | -6.2% | -1.0% | -3.9%
O=C(CCN1C(=O)c2ccccc2Sc2ncccc21)Nc1ccc(F)cc1 | / | 15.8µM* | -2.3%
Cc1ccc(C)c(OCc2cc(C(=O)N3CCN(C(=O)c4ccco4)CC3)no2)c1 | 132.2% | -21.1% | -7.8%
CCCCN(CC)C(=O)CSc1nc2c(sc3ccccc32)c(=O)n1CCc1ccccc1 | / | 49.3% | 1.5%
CC1=C(C(=O)O)N2C(=O)[C@@H](NC(=O)CCCC(=O)O)[C@H]2SC1 | -10.1% | -15.8% | -3.2%
CCOC(=O)COc1ccc(F)cc1C(=O)c1ccn2nc(-c3ccc(Cl)cc3)cc2n1 | / | -1.4% | -3.0%
O=C(NCCSCc1ccc(Cl)cc1)C1CCN(S(=O)(=O)Cc2ccccc2)CC1 | / | 6.7% | 3.9%
CCOC(=O)C1CCCN(S(=O)(=O)c2cnc(Cl)c(Br)c2)C1 (configuration not stated) | -6.6% | 31.6µM* | 3.3%
O=C(Cn1c(=O)oc2cc(S(=O)(=O)N3CCCC3)ccc21)N1CCN(c2ccccn2)CC1 | 7.94µM* | -4.1% | ?
COc1ccccc1Cc1nc2ccccc2[nH]c1=O | / | -1.1% | -3.0%
SMILES | AmpC no deterg | Sm TGR block | AmpC detergent
COc1cc(OC)c(NC(=O)c2ccccc2F)cc1Cl | -21.0% | 10.1% | -1.3%
CCN=c1scc(C)n1/N=C/c1ccc(O)c(O)c1O | 10µM* | 20µM* | -3.3%
Cc1ccc(NC(=O)CSc2nc(O)c(Cc3ccccc3)c(=O)n2-c2ccccc2)cc1 | 11.2µM* | -1.1% | -7.5%
C=CCOC(=O)C(C#N)c1nc2ccccc2nc1N1CCN(c2ccccc2OC)CC1 (configuration not stated) | 11.1% | -1.9% | -6.0%
O=C(CCn1c(=O)c2cccn2c2cccnc21)N1CCN(c2cccc(C(F)(F)F)c2)CC1 | / | -1.0% | -0.7%
COc1ccc(-c2ccc(CCC(=O)O)n2-c2cc(Cl)ccc2O)cc1 | / | ? | 22.2%
CCc1ccc(CCC(=O)Nc2nc(CC(C)=O)ns2)o1 | 17.1% | 39.8µM* | -15.4%
